Laboratory results: PubChem BioAssay AID651598 (Sanford-Burnham Center for Chemical Genomics, 2012)
Values joined by “and” are separate entries in the source; they are usually repeats but may differ in a detail not shown here. Equal values may be shown once.

The molecules below were run against Apelin receptor (Homo sapiens) (UniProt P35414) (assay: apelin receptor (APJ) antagonists, SAR follow-up, counter-screen for CXCR6 antagonist project, cell-based, beta-arrestin, DiscoveRx, panel, CHO-K1 (AID 651598)). Settings: CHO-K1 PathHunter beta-arrestin luminescence, antagonist mode; run 6, at 80 µM (top of the series).
Apelin receptor (Homo sapiens), sequence (P35414 whole entry, looked up): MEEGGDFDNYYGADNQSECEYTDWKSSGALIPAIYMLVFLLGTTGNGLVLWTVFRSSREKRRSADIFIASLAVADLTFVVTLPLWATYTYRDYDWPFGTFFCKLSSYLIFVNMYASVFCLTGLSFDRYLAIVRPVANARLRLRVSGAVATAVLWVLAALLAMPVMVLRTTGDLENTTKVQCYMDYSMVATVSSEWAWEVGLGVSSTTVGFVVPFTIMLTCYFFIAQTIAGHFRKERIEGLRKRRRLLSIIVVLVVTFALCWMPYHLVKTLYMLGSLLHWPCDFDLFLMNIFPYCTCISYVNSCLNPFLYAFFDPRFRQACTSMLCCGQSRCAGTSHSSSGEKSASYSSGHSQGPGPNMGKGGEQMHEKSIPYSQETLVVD

**Q.** With COc1cc(C(=O)NC2CCN(CC(=O)Nc3ccccc3)CC2)cc(OC)c1OC as the molecule, how does the inhibition read?
**A.** The inhibition was -2.93%.

**Q.** For COc1cc(C(=O)NC2CC3CCCC(C2)N3CC(=O)Nc2ccccc2)cc(OC)c1OC (stereo not drawn), which inhibition is on record?
**A.** Its inhibition is 9.24% and -4.02% and 20.6%.

**Q.** With COc1cc(C(=O)NC2CC3CCC(C2)N3CC(=O)Nc2ccccc2)cc(OC)c1OC (stereo not drawn) as the molecule, how does the inhibition read?
**A.** The inhibition was 10.4% and -17.1%.
